About 83,000 compounds went through this panel and 20% of them were active in at least one assay; those are over-represented in the sample as a whole.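 How to read the values: 0–100, growth inhibition (40 = 60% inhibited); 0, no net growth; -100 to 0, cell death (-40 = 40% of starting cells died; -100 = all dead).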 Values without a mark were called inactive. Active and inactive are the calls of the source. The calls were made as follows: active = growth percent below 10; inactive = the rest.

Test systems include SK-MEL-2 melanoma; EKVX NSCLC; SN12C renal; UO-31 renal; TK-10 renal; ACHN renal; A498 renal; CCRF-CEM leukemia; MOLT-4 leukemia; SR leukemia; RPMI-8226 leukemia; OVCAR-8 ovarian; OVCAR-4 ovarian; SK-OV-3 ovarian; IGROV1 ovarian; OVCAR-3 ovarian; HS 578T breast; NCI/ADR-RES ovarian; OVCAR-5 ovarian.
Holding throughout (assay): NCI-60 one-dose screen, 48 h (100 = growth as untreated, 0 = no growth, -100 = all killed)
Conditions in all cases: 10 µM unless noted

For `COc1cc2c(cc1OC)C(Sc1ccc(SC)cc1)c1c(nc(N)c(C#N)c1N)O2` (stereo not given), the growth with SK-MEL-2 melanoma was -63.7% (active); in the experiment on EKVX NSCLC, -45.6% (active); in the experiment on SN12C renal, -88% (active); in the experiment on UO-31 renal it was -99.7% (active); with TK-10 renal, -95.7% (active); with ACHN renal it was -86.4% (active). The growth with A498 renal was -6.98% (active); in the experiment on CCRF-CEM leukemia, -32.7% (active); with MOLT-4 leukemia it was -26.3% (active); in the experiment on SR leukemia it was -37.4% (active); with RPMI-8226 leukemia it was -37.9% (active); with OVCAR-8 ovarian, -90.6% (active). The growth was -94.8% (active) in the experiment on OVCAR-4 ovarian; -85.1% (active) with SK-OV-3 ovarian; -68.9% (active) in the experiment with IGROV1 ovarian; -88.7% (active) in the experiment on OVCAR-3 ovarian; 4.87% (active) in the experiment with HS 578T breast; -23.2% (active) with NCI/ADR-RES ovarian.

`CCCCC(=O)OCC1OC(n2cnc3c(=S)nc[nH]c32)C(OC(=O)CCCC)C1OC(=O)CCCC` (stereo not given): the growth is 46.2% in the experiment on SK-MEL-2 melanoma; 31.3% in the experiment on EKVX NSCLC; 27.4% in the experiment on SN12C renal; 35% with UO-31 renal; 14.9% in the experiment on TK-10 renal; 17.2% in the experiment on ACHN renal. In addition, the growth in the experiment with A498 renal was 24.8%; in the experiment on CCRF-CEM leukemia it was 28.4%; in the experiment on MOLT-4 leukemia it was 15.3%; with SR leukemia it was 24.5%; with OVCAR-8 ovarian it was -23.2% (active); with OVCAR-5 ovarian, 32.3%. Moreover, the growth is 29.8% in the experiment on OVCAR-4 ovarian, 19.3% in the experiment with SK-OV-3 ovarian, 22% in the experiment on OVCAR-3 ovarian and 38.1% with HS 578T breast.

Consider `Clc1ccc2c(NCCCCNc3nc(N4CCCCC4)nc4ccccc34)ccnc2c1`, for which the growth was -65.9% (active) in the experiment with SK-MEL-2 melanoma; 38.9% with EKVX NSCLC; 20.3% in the experiment with SN12C renal; -55.6% (active) in the experiment with UO-31 renal; -59.5% (active) in the experiment with TK-10 renal; -43.7% (active) with ACHN renal. Further, the growth in the experiment with A498 renal was 41.1%; in the experiment on CCRF-CEM leukemia it was -22.9% (active); in the experiment with MOLT-4 leukemia it was 1.5% (active); with SR leukemia, -35.7% (active); in the experiment on RPMI-8226 leukemia it was -45.9% (active); with OVCAR-8 ovarian it was 11.7%. The growth in the experiment on OVCAR-5 ovarian is 17.1%; with OVCAR-4 ovarian, 29.8%; in the experiment with SK-OV-3 ovarian it was 50.8%; in the experiment with OVCAR-3 ovarian it was -27.3% (active); with HS 578T breast, -19.9% (active); with NCI/ADR-RES ovarian, 19.3%.

Regarding `COc1cc(C)c(C2C(C#N)=C(N)Oc3n[nH]c(-c4cccs4)c32)cc1C(C)C` (stereo not given), the growth is 102% in the experiment on SK-MEL-2 melanoma; 97% with EKVX NSCLC; 103% with SN12C renal; 98.7% in the experiment on UO-31 renal; 98.2% in the experiment with TK-10 renal; 108% in the experiment with ACHN renal. The growth is 93% with A498 renal; 81.5% with CCRF-CEM leukemia; 79.4% with MOLT-4 leukemia; 87.1% with SR leukemia; 87.5% in the experiment with RPMI-8226 leukemia; 89.1% with OVCAR-8 ovarian. Also, the growth is 115% in the experiment on OVCAR-5 ovarian; 103% in the experiment on OVCAR-4 ovarian; 98% in the experiment on SK-OV-3 ovarian; 108% with IGROV1 ovarian; 109% in the experiment with OVCAR-3 ovarian; 103% with NCI/ADR-RES ovarian.

Consider `COc1cc(-c2nn(-c3ccc(C(=O)O)cc3)cc2C(=O)O)ccc1O`, for which the growth with SK-MEL-2 melanoma was 88.1%; in the experiment with EKVX NSCLC, 76.4%; in the experiment on SN12C renal, 81.4%; in the experiment with UO-31 renal it was 56.1%; in the experiment on TK-10 renal, 122%; with ACHN renal, 44.8%. In addition, the growth in the experiment on A498 renal was 97.9%; with CCRF-CEM leukemia it was 67.9%; in the experiment on MOLT-4 leukemia it was 90%; in the experiment with SR leukemia it was 32.9%; in the experiment with RPMI-8226 leukemia it was 88.2%; in the experiment with OVCAR-8 ovarian it was 73.2%. Moreover, the growth in the experiment on OVCAR-5 ovarian is 110%; in the experiment on OVCAR-4 ovarian, 83.8%; in the experiment on SK-OV-3 ovarian, 74.3%; with IGROV1 ovarian it was 81%; in the experiment on OVCAR-3 ovarian, 42.8%; with HS 578T breast, 76.5%. Further, the growth in the experiment with NCI/ADR-RES ovarian is 29.7%.

With `CC1=C(O)C(=O)C(C(C#N)(C#N)C(C#N)C#N)C1` (stereo not given), the growth in the experiment on SK-MEL-2 melanoma is 83.9%; with EKVX NSCLC, 95.3%; in the experiment on SN12C renal, 100%; with UO-31 renal, 94.3%; with TK-10 renal, 105%; in the experiment with ACHN renal, 106%. Further, the growth in the experiment on A498 renal is 97.1%; with CCRF-CEM leukemia it was 112%; in the experiment on MOLT-4 leukemia, 100%; in the experiment with SR leukemia, 99.3%; in the experiment on RPMI-8226 leukemia, 106%; in the experiment on OVCAR-8 ovarian, 101%. Besides, the growth was 109% with OVCAR-5 ovarian; 107% in the experiment with OVCAR-4 ovarian; 99% with SK-OV-3 ovarian; 102% in the experiment with IGROV1 ovarian; 94.8% in the experiment with OVCAR-3 ovarian; 97.7% in the experiment on NCI/ADR-RES ovarian.

For the molecule `CCNC(=O)Oc1ccc(/C(=C(\C)c2ccc(Cl)cc2)c2ccc(OCCN(CC)CC)cc2)cc1`, the growth in the experiment on SK-MEL-2 melanoma is 38.1%; in the experiment with EKVX NSCLC, 60.1%; in the experiment on SN12C renal it was 66.1%; in the experiment with UO-31 renal, 25.8%; in the experiment with TK-10 renal, 80.4%; in the experiment with ACHN renal, 71.3%. Further, the growth in the experiment on A498 renal is 85.5%; with CCRF-CEM leukemia, 16.4%; in the experiment with MOLT-4 leukemia, 7.99% (active); in the experiment with SR leukemia it was -26.8% (active); with RPMI-8226 leukemia, -11.4% (active); in the experiment on OVCAR-8 ovarian it was 64.8%. For the same molecule, the growth with OVCAR-5 ovarian was 85.9%; with OVCAR-4 ovarian it was 40.5%; in the experiment with SK-OV-3 ovarian, 61.5%; in the experiment on IGROV1 ovarian it was 49.2%; in the experiment on OVCAR-3 ovarian, 53.9%; with HS 578T breast, 47.1%. Moreover, in the experiment with NCI/ADR-RES ovarian, the growth is 57.3%.

For `CC1C(/C=N/Nc2ccccc2)C(C#N)(C#N)C1(C#N)C#N` (stereo not given), the growth with SK-MEL-2 melanoma was 85.2%; in the experiment on EKVX NSCLC it was 71.8%; with SN12C renal it was 86.5%; in the experiment with UO-31 renal, 52%; with TK-10 renal, 130%; in the experiment on ACHN renal, 44.4%. In addition, the growth in the experiment with A498 renal was 99.9%; in the experiment on CCRF-CEM leukemia it was 58%; with MOLT-4 leukemia it was 67%; in the experiment with SR leukemia, 46.6%; in the experiment with RPMI-8226 leukemia it was 82%; in the experiment on OVCAR-8 ovarian, 85.6%. Moreover, the growth in the experiment with OVCAR-5 ovarian is 87.3%; in the experiment on OVCAR-4 ovarian, 76.1%; in the experiment with SK-OV-3 ovarian it was 95.7%; in the experiment with IGROV1 ovarian, 56.3%; in the experiment with OVCAR-3 ovarian, 86.2%; with HS 578T breast, 87.2%. Also, the growth in the experiment with NCI/ADR-RES ovarian is 65.1%.

The record behind these values is PubChem BioAssay (NCI).
